# Sfp inh: qHTS Assay for Inhibitors of Bacillus subtilis Sfp phosphopantetheinyl transferase (PPTase) | 4'-phosphopantetheinyl transferase ffp (Bacillus subtilis), Q9F4F7 | hit rate 3.5% among 310,000 | Potency, µM, without a hit: largest response in the series, negative = inhibition, usual class: inhibitors | Biochemical Sfp PPTase activity, qHTS;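 note: the enzyme is Sfp with the accession as filed and its product quenches rhodamine fluorescence; 0% = enzyme reaction without inhibitor and -100% = no enzyme wells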
#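 Compounds were incubated with enzyme (final 15 nM) for 15 min at room temperature before substrate addition started the reaction. Fluorescence at 525 nm excitation, 598 nm emission was recorded immediately and after 30 minutes.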
# PINK1 expr mod: A Quantitative High throughput Screen to Identify Chemical Modulators of PINK1 Expression. PINK1 immunofluorescence, high-content cytometry, 24 h. Potency, µM (series often up to 76.6 µM), for inactives: top-dose activation (PINK1 increase), actives largely listed as activators. hit rate 0.2% among 410,000. AID 624263, 2012; active = well fitted activation curve with a large enough effect; inconclusive = small, poorly fitted or top-dose-only effect; cell line not stated here; note: % of control where 0% means no effect; nearly all actives have a fitted effect of over 65% in size
#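 Stable cell line treated 24 h with compounds at 5 concentrations (CCCP controls), then fixed and immunostained for PINK1 plus nuclear and cell stains; PINK1 immunofluorescence quantified by laser-scanning microplate cytometry.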
# ClpP mod: qHTS Assay for Activators of ClpP; purified B. subtilis ClpP, FRET peptide cleavage, 20 min; hit rate 1.9% among 340,000; AID 651965, 2013; ATP-dependent Clp protease proteolytic subunit (Bacillus subtilis (strain 168)), P80244; Potency, µM (series often up to 57.5 µM), without a hit: top-dose activity change, negative = active; active = well fitted falling curve with a large enough effect; inconclusive = small, poorly fitted or top-dose-only effect; inactive = no such curve, though single readings can be large or run the other way; note: the source files actives as falling curves though it sought activators and does not explain the sign; nearly all actives have a fitted effect of over 65% in size
# Target sequence (P80244 whole entry, looked up): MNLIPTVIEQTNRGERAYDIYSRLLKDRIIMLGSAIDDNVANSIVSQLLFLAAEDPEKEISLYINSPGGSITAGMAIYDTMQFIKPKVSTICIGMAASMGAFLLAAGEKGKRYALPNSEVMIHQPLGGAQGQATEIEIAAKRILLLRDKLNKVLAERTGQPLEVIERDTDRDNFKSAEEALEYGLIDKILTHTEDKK
#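 Purified B. subtilis ClpP, 10 microg/mL final in Tris/HCl pH8 with KCl, BSA, glycerol and Tween-20, cleaved an Abz/nitrotyrosine-quenched decapeptide. Fluorescence (ex 320, em 430) was read at 0 and 20 min at room temperature. Delta was normalized to 5.8 microM ADEP and DMSO/no-enzyme controls.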
# Epigenetic derep: Quantitative High-Throughput Screen for Regulators of Epigenetic Control. murine LDR cells, GFP reporter derepression, 30 h. Potency, µM (top dose mostly 53.9 µM), inactives show at the top dose GFP activation, usual class: activators. hit rate 0.2% among 280,000; note: % of control where 0% means no effect; nearly all actives have a fitted effect of over 60% in size
#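 Reporter derepression read as number of fluorescent GFP-positive objects, 20-120 um in size, counted by laser-scanning cytometer. Mouse LDR line with an epigenetically silenced CMV-GFP locus; compound incubation 30 h, 37 C.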
# Gal4-VP16 FLuc: VP16 counterscreen qHTS for inhibitors of ROR gamma transcriptional activity; AID 2546, 2010; hit rate 3.5% among 310,000; Potency, µM (highest dose often 53.6 µM), for the others: top-dose activity, negative = inhibition, actives largely listed as inhibitors; Drosophila S2 Gal4-VP16 UAS-luciferase, luminescence, 20 h;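 note: Gal4-VP16 expression switched on by copper sulfate through the metallothionein promoter; % is set by controls: 0 for no effect and ±100 for the full control effect; nearly all actives have a fitted effect of over 50% in size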
# RORgamma inh: qHTS for inhibitors of ROR gamma transcriptional activity; Potency, µM (highest dose often 53.6 µM), for inactives: top-dose activity change, negative = inhibition, hits mostly inhibitors; hit rate 5.4% among 310,000; Drosophila S2 Gal4-RORgamma UAS-luciferase reporter, 20 h; AID 2551, 2010; Nuclear receptor ROR-gamma (Mus musculus), P51450; note: % is set by controls: 0 for no effect and ±100 for the full control effect; nearly all actives have a fitted effect of over 60% in size
# Target sequence (P51450 whole entry, looked up, the tested form may be a part): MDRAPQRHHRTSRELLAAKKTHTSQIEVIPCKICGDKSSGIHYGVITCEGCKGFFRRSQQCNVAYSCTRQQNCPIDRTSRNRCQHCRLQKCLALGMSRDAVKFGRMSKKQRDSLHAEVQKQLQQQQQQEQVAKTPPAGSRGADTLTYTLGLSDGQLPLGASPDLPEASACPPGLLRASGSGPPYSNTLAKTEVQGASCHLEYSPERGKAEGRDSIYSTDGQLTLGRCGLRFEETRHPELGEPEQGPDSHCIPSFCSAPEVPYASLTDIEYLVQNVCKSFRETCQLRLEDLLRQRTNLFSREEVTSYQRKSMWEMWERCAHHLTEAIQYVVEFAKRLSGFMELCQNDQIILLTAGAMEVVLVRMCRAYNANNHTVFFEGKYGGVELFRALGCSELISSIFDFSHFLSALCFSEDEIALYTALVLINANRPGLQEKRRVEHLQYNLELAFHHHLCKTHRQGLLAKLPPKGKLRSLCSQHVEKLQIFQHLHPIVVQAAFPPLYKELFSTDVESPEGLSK
#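 Stable Schneider cell line, Gal4 DNA-binding domain fused to ROR gamma, UAS-luciferase. Cmpd 1 hr RT → CuSO4 700 uM final → 20 hr RT → luciferase reagent 10 min → luminescence.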
# Starred values were filed as active, the others as inactive; ? = inconclusive; nt = no result shown; [ ] = dose if it differs, or a comment. A selection: hits, their analogues and other compounds. The true share with any hit is near 8.1%. Unless noted, calls come from the whole dose curve; as a rule, active = well fitted curve in the direction sought with a large enough effect; inconclusive = small, poorly fitted or top-dose-only effect, or another doubt; inactive = no such curve, though single readings can be large; an effect the other way counts as inactive or inconclusive. Potency is the fitted concentration of half-maximal effect.
SMILES,Sfp inh,PINK1 expr mod,ClpP mod,Epigenetic derep,Gal4-VP16 FLuc,RORgamma inh
Cc1cc(C)n(-c2ccccc2[N+](=O)[O-])n1,7%,1%,nt,2%,-9%,-17%
O=C(CSc1nc2ccccc2n1Cc1ccc(F)c(Cl)c1)N1CCN(c2ccc(F)cc2)CC1,nt,-1%,0%,0%,nt,nt
Oc1ccc(-c2n[nH]c(C(F)(F)F)c2-c2ccccc2)c(O)c1,14%,5%,nt,-1%,1.6µM*,5.6µM*
CCN1C(=O)/C(=C/C=C2/Sc3ccc4ccccc4c3N2CCO)SC1=S,50µM*,0%,1%,1%,-6%,-14%
COC(=O)C(Cc1ccccc1)NS(=O)(=O)c1cc(Br)ccc1Br (stereo not drawn),1%,nt,nt,nt,7%,-1%
CCn1c(SCc2ccccc2Cl)nc2ccccc21,-7%,7%,-2%,-2%,-5%,10µM*
CC(=O)c1ccc(N2CCN(C(=O)c3cc(-c4ccc5c(c4)OCO5)nc4ccccc34)CC2)cc1,3%,-3%,32µM*,0%,-3%,33%
Cc1ccc(-c2nn(-c3ccccc3)cc2C=C2C(=O)CC(C)(C)CC2=O)cc1,25µM*,-1%,1%,?,-7%,10%
Cc1cc(C)n2nc(SCC(=O)N3CCCC3)nc2n1,nt,0%,1%,nt,nt,nt
COc1cc(C2CC(=O)N3CN(c4ccccc4C)CSC3=C2C#N)cc(OC)c1OC (stereo not drawn),2.8µM*,nt,nt,2%,-1%,3%
COCCOc1cc(NC(=O)c2sccc2Oc2ccc([N+](=O)[O-])cc2F)c(Cl)cc1Cl,1%,0%,14µM*,-1%,24%,23%
Fc1cccc(NC(=S)NCc2ccccc2Cl)c1,4%,?,1%,5%,11µM*,7.1µM*
CC(=O)Nc1sc(N/N=C\c2ccccc2)nc1-c1cccs1,50µM*,1%,nt,-4%,18%,?
Cc1cnc(C(=O)Nc2cccc3cccnc23)cn1,14%,0%,-8%,13%,0.2µM*,0.079µM*
O=C(CSc1nnc(-c2ccccc2F)n1C1CC1)Nc1cccnc1Cl,-6%,-1%,?,0%,40µM*,?
Cc1cc(C)c2cccc(N)c2n1,-9%,7%,nt,1%,2%,0%
Cc1ncc2c(c1CNC(=O)c1ccc3c(c1)OCO3)CCN(C(=O)/C=C/c1ccccc1Cl)C2,nt,-1%,nt,nt,nt,nt
O=C(O)/C=C/C(=O)c1ccc(O)cc1,2.2µM*,-2%,nt,5%,4%,-8%
Cc1ccc(-n2c(-c3cccc(C)c3)n[nH]c2=S)cc1,-8%,-3%[38.3 µM],-12%,3%,7.1µM*,3.2µM*
CC1=C(C(=O)N2CCOCC2)C(c2ccc(-c3ccccc3)cc2)NC(=S)N1 (stereo not drawn),16%,3%,28µM*,-2%,9%,?
O=C(O)c1ccc2cccnc2n1,-59%,3%,nt,1%,3%,-1%
Cc1noc(C)c1C(=O)Nc1sc2c(c1C(N)=O)CCCCC2,45µM*,9%[38.3 µM],-1%,-1%,1%,27%
CN(Cc1ccccc1)C(=O)c1ccccc1Br,-17%,-3%,-5%,3%,1%,9%
COc1ccc(S(=O)(=O)NCc2ccc3c(c2)CCN3C(C)=O)cc1OC,nt,0%,-1%,1%,nt,nt
Cc1ccccc1-c1cc2nc(C)c(Cl)c(=O)n2[nH]1,nt,0%,nt,nt,nt,nt
SMILES,Sfp inh,PINK1 expr mod,ClpP mod,Epigenetic derep,Gal4-VP16 FLuc,RORgamma inh
O=C(Nc1ccc([N+](=O)[O-])cc1)c1nc[nH]c1C(=O)NC1CCCCC1,4%,6%,0%,1%,3.5µM*,1.6µM*
Cc1occc1C(=O)N/N=C/c1c(O)ccc2ccccc12,8%,9%,nt,nt,18µM*,4µM*
CCc1ccc(S(=O)(=O)Nc2cc3c(cc2C)n(C)c(=O)n3C)cc1,-8%,11%,1%,nt,7.1µM*,?
CCCC(=O)n1nc(-c2ccco2)nc1NCc1ccccc1Cl,nt,1%,-1%,-2%,nt,nt
CCCS(=O)(=O)N1CC(=O)N(c2ccc(C)c(Cl)c2)C(C)(C(=O)NC2CCCCCC2)C1 (stereo not drawn),nt,2%,2%,-1%,nt,nt
S=C(NCCc1ccccn1)Nc1ccc(Cl)cc1Cl,-6%,0%,nt,1%,?,5µM*
COC(=O)NC(c1cccc(F)c1)[C@@]1(C(=O)OC)CCCC1=O (stereo partly drawn),25%,nt,nt,1%[10.1 µM],-3%[10 µM],-17%[10 µM]
CC(c1ccccc1)C1C(C#N)=C(N)SC(N)=C1C#N (stereo not drawn),22µM*,2%,3%,-2%,?,?
O=C(NC(=S)Nc1ncc(Br)cc1Br)c1cncc(Br)c1,-20%,0%[38.3 µM],4%,0%,?,6.3µM*
COC(=O)CC1c2ccccc2C=C(C2CC2)N1C(=O)OC (stereo not drawn),-4%,nt,nt,0%,-6%,2%
O=C(O)C(=O)Nc1ncn[nH]1,nt,1%,0%,nt,nt,nt
NC(=O)c1c(NC(=O)c2ccncc2)sc2c1CCCCCC2,1%,0%,nt,nt,6%,?
C=CN1CCCC1=O,5%,nt,nt,nt,-3%,36%
S=C(NCc1cccnc1)Nc1ccc(Cl)c(Cl)c1,?,nt,-1%,1%,?,?
O=c1c(-c2ccc(Cl)cc2)nc2cnc(N3CCOCC3)nc2n1Cc1ccc(F)cc1,20%,6%,nt,nt,1%,-32%
COc1cc(C(=O)Nc2nnc(C)s2)cc(OC)c1OC,11%,7%,-6%,1%,6%,7.1µM*
COc1nc(-c2ccccc2)c2c(c1C#N)CC(C)(C)OC2,13%,0%,31%,-1%,15%,19%
OCCN1CCN(C(c2cccs2)c2ccc3cccnc3c2O)CC1 (stereo not drawn),16µM*,nt,nt,2%,11µM*,11µM*
Cc1c(C(=O)Nc2nonc2-c2ccc(F)cc2)oc2ccc(F)cc12,6%,28µM*,nt,nt,?,8.9µM*
COc1cc(/C=C2\CCCc3c2nc2ccccc2c3C(=O)O)cc(OC)c1O,11µM*,-1%,-1%,2%,-9%,-5%
O=C(NCc1ccccn1)c1coc(=O)c(Br)c1,?,2%,16µM*,17%,4%[0.365 µM],35%

# Screening data deposited in PubChem BioAssay by National Center for Advancing Translational Sciences (NCATS).
